# From PubChem
# An excerpt weighted towards active compounds, which were near 4.6% of everything screened.
# NALP3 yeast inh = NALP3 inhibition in yeast. hit rate 0.39% among 330,000. AID 2825. Yeast reconstituted NLRP3/ASC/caspase-1, beta-gal luminescence, 24 h. inhibition, % at 10 µM;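 active = inhibition of 50% or more; inactive = inhibition below 50%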;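 note: plate controls were induced DMSO wells for no effect and uninduced yeast grown without galactose for full effect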
# tim23-1 inh = inhibits growth of tim23-1 mutant yeast; hit rate 1.3% among 330,000; S. cerevisiae tim23-1 growth, BacTiter-Glo luminescence, 24 h; AID 463212; inhibition, % at 20 µM;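 active = growth inhibition of the mutant yeast at or above 50%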;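 note: temperature-sensitive mutant grown at 25 °C; plate controls were DMSO-treated mutant yeast for no effect and medium wells lacking yeast for full effect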
# PfHsp90 set2 = growth inhibition of yeast expressing Plasmodium Hsp90; AID 504621; hit rate 0.32% among 310,000; S. cerevisiae expressing PfHsp90, BacTiter-Glo ATP, 48 h; yeast lacking PDR1 and PDR3 efflux regulators; inhibition, % at 9.4 µM;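 active = every replicate shows inhibition above about 80%, whatever the replicate mean, limit read from the data; inconclusive = mean inhibition reaches the set limit but some replicate falls short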;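 note: 0% = DMSO neutral controls and 100% = 20 µM radicicol positive controls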
# SKKanGAS inh = SKKanGAS growth inhibition; S. pyogenes SKKanGAS, kanamycin growth, BacTiter-Glo, 6 h; inhibition, % at 7.5 µM; hit rate 1.3% among 300,000;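 active = mean replicate score, as percent of positive control median, at least 50; inconclusive = mean below 50 but one replicate at or above 50; inactive = mean and every replicate below 50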;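 note: strain carries kanamycin resistance gene driven by streptokinase promoter and grows in 40 µg/ml kanamycin; loss of luminescence reflects streptokinase promoter inhibition or plain growth inhibition; 0% = median of DMSO wells and 100% = positive control at its reference dose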
# TIM10 inh = TIM10 yeast growth inhibition. S. cerevisiae TIM10 strain growth, BacTiter-Glo luminescence, 24 h. inhibition, % at 10 µM. hit rate 1.4% among 330,000. AID 463195;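 active = inhibition of 40% or more at the single tested concentration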;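 note: wild-type TIM10 isogenic control strain grown at permissive 25 °C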
# tim10-1 inh = inhibits growth of tim10-1 mutant yeast; S. cerevisiae tim10-1 ts strain growth, BacTiter-Glo, 24 h; inhibition, % at 20 µM; hit rate 2.2% among 330,000; AID 463190;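 active = inhibition of at least 40%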;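 note: mutant grown at 25 °C; 0% = DMSO wells with yeast and 100% = wells holding no yeast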
# Numbers without * were called inactive; ? = inconclusive; / = no result shown.
SMILES,NALP3 yeast inh,tim23-1 inh,PfHsp90 set2,SKKanGAS inh,TIM10 inh,tim10-1 inh
COc1ccc(C(=O)NC(=S)NNC(=O)c2ccc(NC(C)=O)cc2)cc1Br,2.6,24.6,-8.3,70.2*,24.5,3.8
CCOc1ccc(S(=O)(=O)NC(C)C(=O)NCc2cccnc2)cc1 (configuration not stated),11.9,17.6,23.9,-0.5,-6.4,6.3
O=C(CCC(=O)Nc1ccc(F)cc1)N/N=C/c1cc([N+](=O)[O-])ccc1O,-1.3,-34.4,29.5,-0.8,3.1,6.0
Cc1cccc(C(=O)NCCC(=O)NCc2ccccc2F)c1,-0.7,20.8,19.4,/,4.9,12.4
S=c1[nH]nc(-c2ccccc2)n1/N=C/c1ccc(Cl)cc1,/,/,-17.1,4.6,/,/
Cc1nn(-c2nc3ccccc3[nH]2)c(=O)c2ccccc12,/,/,90.3*,?,/,/
O=C(Nc1ccc(-c2csc(Nc3cccc(C(F)(F)F)c3)n2)cc1)c1cc([N+](=O)[O-])cc(C(F)(F)F)c1,10.0,18.9,3.4,53.4*,5.1,15.3
COc1ccc(C(=O)NNC(=S)NC(=O)c2cccnc2)cc1,19.2,-0.9,1.4,14.9,-0.4,8.5
Cc1noc(C)c1C(=O)OC(C)C(=O)N(C)c1ccccc1 (configuration not stated),17.3,13.6,5.5,/,-7.1,4.0
COc1ccc(-c2nc(NC(C)=O)sc2-c2ccc(OC)cc2)cc1,0.6,24.5,-11.0,66.7*,23.6,23.7
Cc1ccc(C2=NS(=O)(=O)N(C)C(C(=O)NCc3ccccc3)=C2)cc1,-0.3,16.7,2.9,4.6,-2.7,5.9
Cc1cccc(NC(=O)Cn2cnc3c(oc4nc5c(cc43)COC(C)(C)C5)c2=O)c1,7.3,-7.2,13.7,-3.7,4.4,12.7
CCn1cc(C(=O)O)c(=O)c2cc(F)c(N3CCN(C(=S)Nc4ccc(OC)cc4)CC3)cc21,9.5,-3.2,14.8,67.7*,5.2,11.0
CCCCCCCCCCCCCCCC[N+](C)(C)CCl,/,/,104.6*,/,/,/
O=C(/C=C/c1ccccc1Cl)c1ccccc(=O)c1O,/,/,95.9*,90.1*,/,/
Cc1cccc(C(=O)NNC(=O)c2ccccc2O)c1,25.5,0.9,-9.2,8.0,-1.1,12.1
Cc1cc(NC(=O)COc2ccccc2)n(-c2ccccc2)n1,10.4,20.3,14.9,1.6,27.3,25.6
COc1ccc(Sc2ccc(NC(=O)c3ccccc3Cl)cc2C#N)cc1,4.1,25.4,16.8,52.3*,14.5,4.7
CC1(C)CC(=O)C(C2C3=C(CC(C)(C)CC3=O)Oc3c(Br)cc(Br)cc32)=C(O)C1 (configuration not stated),6.2,4.4,28.3,55.9*,16.2,14.6
N#C/C(=C\c1cccc([N+](=O)[O-])c1)C(=O)NCc1ccc(Cl)cc1,/,/,104.6*,/,/,/
COc1ccc(C(=O)NNC(=S)NC(=O)c2ccc(OC)cc2)cc1,44.5,21.5,14.8,94.0*,8.5,-12.5
CC(=O)c1cnc2nc(SCc3ccc(C)cc3)nn2c1C,33.4,18.4,-3.0,4.7,-1.2,16.7
CC(C)OC(=O)Cn1cc(C#N)c2ccccc21,7.7,6.9,/,3.0,4.8,9.2
O=C(/C=C/c1ccco1)NC(=S)Nc1cc(C(F)(F)F)ccc1N1CCOCC1,25.4,21.6,-9.3,7.4,31.6,39.4
Cc1ccc(C(=O)NN2CCOCC2)cc1,-13.1,-7.0,-3.1,-3.0,-7.5,10.8
SMILES,NALP3 yeast inh,tim23-1 inh,PfHsp90 set2,SKKanGAS inh,TIM10 inh,tim10-1 inh
Cc1nnsc1C(=O)N1CCCC(N2CCN(c3ccc(F)cc3)CC2)C1 (configuration not stated),23.3,8.7,12.4,-3.0,-2.6,2.6
CNC(=O)C1CCN(S(=O)(=O)c2c(C)noc2/C=C/c2ccc(OC)cc2)CC1,-2.5,11.8,-13.5,-1.0,0.1,13.3
CCOC(=O)CSC1=C(C#N)C(c2ccc(Cl)cc2)CC(=O)N1 (configuration not stated),16.3,40.7,-18.0,3.0,4.4,20.1
C=CCn1c(NC(=O)c2ccccc2)nc2ccccc21,33.4,35.4,5.3,65.4*,1.0,6.7
Cc1ccc(/C([O-])=C(/C(=S)NCCN2CCOCC2)[n+]2ccccc2)cc1[N+](=O)[O-],3.2,-10.4,-0.3,-0.4,11.3,-0.2
Cc1nnc(Nc2ccc(F)cc2)c2ccccc12,14.2,5.8,-26.7,8.2,10.0,11.7
O=C(/C=C/c1ccc(O)c([N+](=O)[O-])c1)c1ccc2ccccc2c1,13.1,11.0,-19.5,9.2,-0.1,12.3
Cc1ccc(-c2cc(-c3ccc(F)cc3)c(C#N)c(N)n2)o1,30.2,24.8,120.0*,-12.9,15.3,27.7
CC(=O)c1ccc(NC(=S)NC(=O)Cc2ccc(Cl)cc2)cc1,15.2,-22.3,-3.9,-3.4,-8.2,-27.6
CSc1ncccc1C(=O)Nc1nc(C(C)(C)C)cs1,39.3,43.6,-10.6,4.5,18.3,10.8
CC(=O)NS(=O)(=O)c1ccc(N=c2ssc3c2-c2ccc(C)cc2NC3(C)C)cc1,-11.8,-1.1,12.1,81.8*,-2.3,21.5
COc1ccc(OC)c(S(=O)(=O)n2ccnc2C(C)C)c1,12.4,10.8,-3.0,-3.7,-5.7,-3.9
O=C1C(Cl)=C(Nc2ccc3cn[nH]c3c2)C(=O)c2ccccc21,/,/,-53.6,73.2*,/,/
O=C(CN1c2ccccc2Sc2ccccc21)NNC(=S)Nc1ccc(Cl)cc1,22.8,21.0,-14.1,89.5*,31.1,37.8
CCOC(=O)NC(=S)Nc1c(C)n(C)n(-c2ccccc2)c1=O,9.2,-1.9,18.9,3.9,6.1,-1.7
CC1CN(CC(=O)NCc2ccc(F)cc2)CC(C)O1 (configuration not stated),10.5,-8.6,-3.1,-3.8,-2.3,-10.3
CCc1ccc(OC)c(-c2csc(N)n2)c1,23.2,4.8,/,-3.7,4.6,16.5
O=C(CN1c2ccccc2Sc2ccccc21)NNC(=S)Nc1ccc(Cl)cc1Cl,15.5,3.0,-20.6,110.8*,10.0,26.5
O=C(N/N=C/c1ccc(-c2ccc(Cl)c(C(=O)O)c2)o1)c1cc2c(ccc3ccccc32)o1,11.1,-13.5,-28.6,61.2*,3.4,-1.8
C[C@]12CC[C@@H]3c4ccc(OC(=O)c5ccccc5)cc4CC[C@H]3[C@@H]1CC[C@@H]2O,27.3,39.4,-30.0,84.2*,12.2,24.7
CCCCCCOc1ccc(N2C(=O)CC(N3CCC(C(=O)OCC)CC3)C2=O)cc1 (configuration not stated),11.8,13.5,106.4*,-1.6,29.5,17.7
Clc1ccc(-c2csc(Nc3ccccc3)[n+]2Cc2ccco2)c(Cl)c1,/,/,12.0,78.7*,/,/
